Holding throughout (type): functional
In test [1] the test system is Plasmodium falciparum. Kind of test: GSK_TCMDC: Inhibition of Plasmodium falciparum 3D7 in whole red blood cells, using parasite LDH activity as an index of growth. Test compounds present at 2uM.
Test [2] concerns Plasmodium falciparum. Kind of test: GSK_TCMDC: Inhibition of Plasmodium falciparum Dd2 in whole red blood cells, using parasite LDH activity as an index of growth. Test compounds present at 2uM.
A further test deals with HepG2. Nature of the test: GSK_TCMDC: Percent inhibition of human HepG2 cell line. Test compounds present at 10uM.

In the case of `Cc1noc(C)c1-c1cccc(CNCc2ccc(-c3ccc(-c4nc5cc(F)ccc5[nH]4)cc3)cc2)c1.O=C(O)C(F)(F)F`, the Inhibition was found to be 100% in the test with Plasmodium falciparum [1], 92% in the test on Plasmodium falciparum [2] and 23% in the test on HepG2.
On to `CC1CCC(NCc2c(O)ccc3ccccc23)CC1.Cl` (centres undefined), for which the Inhibition amounted to 95% in the test on Plasmodium falciparum [1], 77% with Plasmodium falciparum [2] and 13% in the test with HepG2.
The matching figures for `CC[C@H](N/C(=N\c1ccc(-c2ccccc2)cc1)Nc1ccc(C#N)cc1O)c1ccccc1`: 99%, 97% and 0%.
For `Cn1nccc1C(=O)NCCNCc1ccc(-c2ccc(-c3nc4ccccc4[nH]3)s2)cc1.O=C(O)C(F)(F)F`, the Inhibition amounted to 100% in the test with Plasmodium falciparum [1], 97% in the test with Plasmodium falciparum [2] and 23% with HepG2.
As for `O=C(O)C(F)(F)F.O=S(=O)(NCCN1CCCC1)c1ccc(-c2ccc(CNC3Cc4ccccc4C3)cc2)cc1`, the values for the Inhibition with Plasmodium falciparum [1], with Plasmodium falciparum [2] and in the test on HepG2 were 99%, 91% and 61%, respectively.
The matching figures for `CS(=O)(=O)c1ccc(CCNCc2ccc(-c3ccc(CNC4CCN(Cc5ccccc5)CC4)cc3)nc2)cc1.O=C(O)C(F)(F)F`: 100%, 100% and 32%.
Turning to `Oc1cccc(CNCCCN(Cc2ccccc2)c2ccccc2)c1`, the values for the Inhibition in the test on Plasmodium falciparum [1], with Plasmodium falciparum [2] and in the test with HepG2 were 99%, 97% and 7%, respectively.
Regarding `CCN(CC)CCCCNc1cc(-c2[nH]c(-c3c(Cl)cccc3Cl)nc2-c2ccc3cc(OC)ccc3c2)ccn1.O=C(O)C(F)(F)F`, the Inhibition in the test on Plasmodium falciparum [1] is on record as 95%; in the test with Plasmodium falciparum [2] it was 93%; with HepG2 it was 23%.
The corresponding values for `O=C(Nc1cccc(-c2cccc(-c3nc4cc(C(F)(F)F)ccc4[nH]3)c2)c1)c1c[nH]cn1` are 100%, 100% and 14%.
Consider `Fc1cccc(COc2ccc(Nc3ncnc4ccc(C#C[C@H]5CCCN5)cc34)cc2Cl)c1`, for which the Inhibition in the test with Plasmodium falciparum [1] was found to be 91%; with Plasmodium falciparum [2] it was 26%; with HepG2, 7%.
In the case of `O=C(Nc1ccc2c(c1)OCO2)c1cc(-c2cccnc2)cnc1NCc1ccc2c(c1)OCO2`, the Inhibition came out at 87% with Plasmodium falciparum [1], 1% in the test with Plasmodium falciparum [2] and 2% with HepG2.
The matching figures for `CN(C)c1ccc(CN2CCCCC(NC(=O)c3cc(-c4ccccc4Cl)cs3)C2)cc1.O=C(O)C(F)(F)F` (centres undefined): 91%, 14% and 10%.
Take `Clc1cccc(Cl)c1CCNCC1CCN(CC2CCCCC2)CC1.O=C(O)C(F)(F)F`: the results for the Inhibition in the test with Plasmodium falciparum [1], with Plasmodium falciparum [2] and in the test with HepG2 were 98%, 94% and 39%, respectively.
The matching figures for `COc1ccc(Nc2cc(C)nc(NCc3ccc4c(c3)OCO4)n2)cc1`: 99%, 78% and 26%.
The corresponding values for `CN(C)CCOc1ccc(-c2cc(-c3ccncc3)c(-c3ccc(Cl)c(O)c3)[nH]2)cc1.Cl` are 98%, 100% and 25%.
In the case of `Oc1ccc(Nc2nc(NCc3ccccc3)c3ccccc3n2)cc1`, the Inhibition with Plasmodium falciparum [1] is 100%; in the test on Plasmodium falciparum [2] it was 100%; in the test with HepG2 it was 33%.
Turning to `O=C(Nc1cccc(-c2ccc(-c3nc4cc(C(F)(F)F)ccc4[nH]3)s2)c1)c1cccnc1`, the Inhibition in the test on Plasmodium falciparum [1] is recorded as 100%; with Plasmodium falciparum [2], 99%; in the test on HepG2, 74%.
The corresponding values for `CCC1(CC)N=C(N)N=C(N)C1c1ccc(Cl)c(Cl)c1.Cl` (centres undefined) are 98%, 20% and 0%.
Turning to `CC(CN(C)C)C(=O)Nc1cccc(-c2ccc(-c3nc4cc(F)ccc4[nH]3)cc2)c1` (centres undefined), the results for the Inhibition in the test with Plasmodium falciparum [1], in the test with Plasmodium falciparum [2] and in the test on HepG2 were 100%, 100% and 11%, respectively.
Consider `O=[N+]([O-])c1ccc(Nc2nc(N/N=C/c3ccc(-c4ccc([N+](=O)[O-])cc4)o3)nc(Nc3ccccc3)n2)cc1`, for which the Inhibition is 100% with Plasmodium falciparum [1], 74% with Plasmodium falciparum [2] and 0% with HepG2.
The corresponding values for `Cc1[nH]c(C)c(-c2ccc(-c3ccc(C#N)cc3)nc2)c(=O)c1Br` are 97%, 87% and 5%.
The matching figures for `CN1CCN(c2cc(NC(=O)Nc3cccc(Cl)c3Cl)ccc2Cl)CC1.Cl`: 100%, 21% and 2%.
For the molecule `CC(C)N(Cc1ccccc1)C(=O)CN1C(=O)COc2ccc(S(=O)(=O)N3CCCCCC3)cc21`, the Inhibition in the test with Plasmodium falciparum [1] is 99%; in the test with Plasmodium falciparum [2], 99%; in the test on HepG2, 0%.
On to `CN1CCN(c2ccc(CNc3ccc4ncc(-c5cccc(OC(F)(F)F)c5)n4n3)cc2)CC1`, for which the Inhibition came to 89% in the test on Plasmodium falciparum [1], 78% with Plasmodium falciparum [2] and 25% with HepG2.
For `Cc1nc(-c2nc(NCc3ccc4c(c3)OCO4)ncc2-c2ccsc2)sc1C`, the Inhibition in the test with Plasmodium falciparum [1] was found to be 97%; with Plasmodium falciparum [2] it was 77%; in the test on HepG2 it was 7%.
The matching figures for `COc1ccc(COc2c(OC)cc(Cc3cnc(N)nc3N)cc2OC)cc1`: 90%, 23% and 5%.
The corresponding values for `O=[N+]([O-])c1ccc(Nc2nc(NCc3ccccc3)nc(N/N=C/c3ccccc3[N+](=O)[O-])n2)cc1` are 100%, 99% and 18%.
As for `O=C(Nc1cccc(-c2cccc(-c3nc4cc(C(F)(F)F)ccc4[nH]3)c2)c1)c1csnn1`, the Inhibition with Plasmodium falciparum [1] is on record as 99%; in the test on Plasmodium falciparum [2], 37%; in the test with HepG2 it was 45%.

For the origin of these results see ChEMBL document CHEMBL1157539, “Thousands of chemical starting points for antimalarial lead identification” (Nature, 2010).
